Source: PubChem BioAssay
ADAM10 inh: inhibitors of human ADAM10; O14672; recombinant ADAM10, EDANS/DABCYL FRET peptide cleavage, 3 h; inhibition, % at 7 µM; 370,000 compounds, 0.62% hits;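 active means inhibition above a per-campaign cutoff equal to the mean of compounds falling between control-based bounds plus 3 SD, cut at about 20% in these data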;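 further: 0% = DMSO wells while the 100% control is not disclosed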
GC-B act: GC-B (human) receptor activation. activation, % at 10 µM. 370,000 compounds, 0.11% hits. HEK293-GC-B cells, CNP EC30, cGMP TR-FRET; 0% at EC30 CNP, 100% saturating CNP. P20594;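 active means activation at 10 µM reaching about 35% in either raw or pattern-adjusted values, limit read from the data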
Target sequence (P20594 whole entry, looked up): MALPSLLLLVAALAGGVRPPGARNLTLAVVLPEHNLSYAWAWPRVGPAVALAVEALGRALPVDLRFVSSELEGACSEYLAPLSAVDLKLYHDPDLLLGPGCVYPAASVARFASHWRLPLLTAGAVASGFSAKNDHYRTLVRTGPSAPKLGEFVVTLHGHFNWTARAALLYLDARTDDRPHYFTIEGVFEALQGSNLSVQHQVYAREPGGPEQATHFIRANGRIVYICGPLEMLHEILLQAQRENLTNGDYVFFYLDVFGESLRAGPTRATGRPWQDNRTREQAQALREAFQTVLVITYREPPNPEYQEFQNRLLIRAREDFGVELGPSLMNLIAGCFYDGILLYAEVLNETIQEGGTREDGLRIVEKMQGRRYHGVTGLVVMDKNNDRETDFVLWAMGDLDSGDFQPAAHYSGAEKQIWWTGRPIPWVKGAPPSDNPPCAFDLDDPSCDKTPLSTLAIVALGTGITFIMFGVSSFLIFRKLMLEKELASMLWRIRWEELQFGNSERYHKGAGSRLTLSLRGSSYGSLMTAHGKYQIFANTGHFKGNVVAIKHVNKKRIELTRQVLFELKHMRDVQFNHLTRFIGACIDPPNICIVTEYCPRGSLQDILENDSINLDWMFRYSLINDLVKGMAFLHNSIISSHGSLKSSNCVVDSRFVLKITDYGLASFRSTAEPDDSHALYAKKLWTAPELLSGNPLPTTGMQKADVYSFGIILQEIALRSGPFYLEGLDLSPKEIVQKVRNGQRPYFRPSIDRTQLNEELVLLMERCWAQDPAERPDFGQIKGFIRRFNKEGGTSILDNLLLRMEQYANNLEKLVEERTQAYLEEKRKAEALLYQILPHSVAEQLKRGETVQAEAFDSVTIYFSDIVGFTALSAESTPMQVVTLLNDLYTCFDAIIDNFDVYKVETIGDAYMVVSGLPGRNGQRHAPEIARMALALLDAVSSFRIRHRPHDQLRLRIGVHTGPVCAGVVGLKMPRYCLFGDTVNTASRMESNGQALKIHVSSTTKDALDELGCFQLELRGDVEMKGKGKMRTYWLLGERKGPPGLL
FAS-TE inh: blocks the thioesterase domain of human fatty acid synthase; recombinant FAS-TE, OMFH fluorogenic substrate, fluorescence endpoint; 360,000 compounds, 0.67% hits; inhibition, % at 15 µM; P49327;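 active means compounds whose normalised, plate-corrected inhibition of enzyme fluorescence in the single-dose primary screen is 50% or more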;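 further: 0% = DMSO with enzyme and 100% = substrate without enzyme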
ADAM17 inh: inhibitors of human ADAM17; AID 720648; 370,000 compounds, 0.83% hits; recombinant ADAM17, EDANS/DABCYL FRET peptide cleavage; P78536; inhibition, % at 6.95 µM;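 active means inhibition above the mean of compounds lying between control limits plus 3 SD, set per campaign, cut at about 8.5% in these data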;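 further: 0% = DMSO-only wells as the low control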
NPR1 activator: GC-A (human) enzyme activation; P16066; 370,000 compounds, 0.14% hits; HEK293 GC-A cells, cGMP TR-FRET, EC30 ANP; 0% at EC30 ANP, 100% saturating ANP; activation, % at 10 µM; in the data active means activation above about 40%
ADAM10 counter: inhibits human ADAM10 in ADAM17 exosite counter-screen; 2,900 compounds, 47% hits; shares compounds with ADAM17 inh; recombinant ADAM10, EDANS/DABCYL FRET peptide cleavage, 3 h; inhibition, % at 6.95 µM;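 active means mean inhibition over the triplicate runs exceeds the activity threshold set in the earlier primary screen, cut at about 20% in these data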;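 further: 0% = DMSO wells and 100% = marimastat wells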
ADAM17 confirm: human ADAM17 inhibition, confirmation | 2,900 compounds, 65% hits | inhibition, % at 6.95 µM | shares compounds with ADAM17 inh | AID 743257 | recombinant ADAM17, EDANS/DABCYL QFRET peptide cleavage;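 active means mean inhibition across replicates above the hit cutoff set in the primary screen, cut at about 8.5% in these data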;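 further: 0% = DMSO wells and 100% = marimastat wells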
The depositor's hits bear a star; / = no result given. Sampled rows, rich in hits. Any-hit rate of the full collection: about 2%.

SMILES	ADAM10 inh	GC-B act	FAS-TE inh	ADAM17 inh	NPR1 activator	ADAM10 counter	ADAM17 confirm
Nc1ccccc1Sc1ccc(C(=O)c2ccccc2C(=O)O)cc1[N+](=O)[O-]	16.1	-3.8	-0.1	9.0*	-6.1	6.4	2.5
COC(=O)[C@]12C[C@H](CC(=O)NCC3CCCCC3)C(=O)N(CCc3ccc(OC)c(OC)c3)C1=C[C@H](COCc1ccccc1)O[C@@H]2C	5.9	-6.9	/	10.6*	1.4	26.0*	9.1*
CCNC(=O)O/N=C(\C)c1sc(-c2ccc(Cl)cc2)nc1C	11.8	0.3	4.9	9.8*	6.0	7.2	7.8
CCC(Oc1ccc2c(=O)c(-c3ccccc3OC)coc2c1)C(=O)OCc1ccccc1 (centres undefined)	17.2	2.4	17.9	11.0*	4.2	27.2*	12.5*
O=C(Nc1cccc([N+](=O)[O-])c1)Nc1ccc2c(c1)OCCO2	12.4	0.9	41.1	8.9*	2.2	12.1	8.2
Cc1ccc(CSc2nnc(-c3cccs3)o2)cc1C	2.8	-1.4	/	3.2	-3.7	/	/
Cc1nc(-c2cccc(NC(=O)c3cccs3)c2)cs1	4.3	11.0	-3.9	-1.0	17.6	/	/
CCC1C/C(=C\c2cc(OC)c(OC)cc2OC)C(=O)/C(=C/c2cc(OC)c(OC)cc2OC)C1 (centres undefined)	/	/	16.9	/	/	/	/
COc1cccc(CC(=O)N(Cc2ccccc2)c2ccccc2C(=O)Nc2cc(OC)ccc2OC)c1	2.9	-21.2	/	12.3*	-18.1	8.0	13.3*
CC(C)(C)OC(=O)/C=C/[C@H](CCCCl)Sc1ccc(C(C)(C)C)cc1	18.5	1.3	/	7.1	0.3	/	/
Cc1ccc(S(=O)(=O)Nc2cccc(-c3ccc(N4CCCCCC4)nn3)c2)cc1C	15.6	2.6	38.8	4.1	-1.2	/	/
CS/C(=C\[N+](=O)[O-])Nc1ccccc1	-6.0	-8.4	-8.5	0.7	3.1	/	/
Cc1c(Cl)cccc1NC(=S)/C(=C(\[O-])c1ccc(Cl)s1)[n+]1ccccc1	9.0	0.0	16.4	9.6*	-1.8	4.0	2.4
CCNC(=S)N1CCc2cc(OC)c(OC)cc2C1COc1ccc(OC)cc1 (centres undefined)	3.5	0.9	16.2	2.6	4.1	/	/
CCN(CC)c1ccc(S(=O)(=O)N2CCOCC2)cc1NC(=O)COC(=O)/C=C/c1ccccc1	11.4	4.0	31.6	8.8*	-4.8	13.7	10.8*
O=C1CC(Nc2ccc3ccccc3c2)C(=O)N1Cc1ccccc1 (centres undefined)	9.4	-2.9	12.1	10.0*	0.0	11.8	11.1*
Cn1c(=O)n(C)c2cc(S(=O)(=O)N3CCOCC3)ccc21	6.1	-0.5	-7.7	1.6	4.0	/	/
COc1ccccc1N(Cc1ccccc1)S(=O)(=O)c1cccc(C(=O)Nc2ncccc2C)c1	12.0	-2.8	14.4	6.2	-0.1	/	/
Brc1ccc(OCc2nc(-c3ccccn3)n[nH]2)cc1	3.4	-3.6	5.2	0.7	0.5	/	/
CC(C)C[C@H](NC(=O)c1[nH]cnc1C(=O)N[C@@H](Cc1ccccc1)C(=O)OCc1ccccc1)C(=O)OC(C)(C)C	16.7	6.6	19.6	3.4	3.0	/	/
CCSc1nsc(NC(=O)Nc2cccc(OC)c2)n1	10.3	-0.1	3.5	10.8*	7.7	15.3	14.1*
CCCSc1ccc([C@@H]2[C@H]3C(=O)N(CC)C(=O)[C@H]3[C@]3(C(=O)OC)CCCN23)cc1	9.8	-0.4	-7.8	13.3*	3.9	3.4	3.2
O=C(N/N=C/c1cccnc1)C1CCCN(S(=O)(=O)c2ccccc2)C1 (centres undefined)	6.0	-5.7	-4.1	9.2*	1.6	7.7	7.0
Cc1cc(-c2ccccc2)n(-c2cc(N/N=C/c3ccccc3O)ncn2)n1	2.8	-4.3	26.2	8.7*	-0.2	9.2	6.5
CC(C)CNS(=O)(=O)c1cc(C(=O)OCC(=O)c2ccc3c(c2)OCCO3)c(Cl)cc1Cl	13.8	7.7	45.2	8.2	5.0	/	/
SMILES	ADAM10 inh	GC-B act	FAS-TE inh	ADAM17 inh	NPR1 activator	ADAM10 counter	ADAM17 confirm
COC(=O)c1c(-c2cccc3ccccc23)csc1NC(=O)Cc1ccc(OC)c(OC)c1	17.4	8.5	26.4	10.3*	-3.5	13.8	10.1*
COc1ccc(C2C(C#N)=C(N)Nc3onc(C(C)(C)C)c32)c(OC)c1 (centres undefined)	7.6	-10.4	-10.8	8.7*	-13.6	7.4	6.6
O=C(SCC(O)C(O)CS)c1cccs1 (centres undefined)	12.0	0.4	-12.0	42.6*	1.1	30.9*	64.3*
C=C(C)COc1ccc(-c2n[nH]c(C)c2-c2ccc(Br)cc2)c(O)c1	18.1	-0.8	17.8	11.2*	2.7	22.1*	12.4*
CCCC1CCC2(CC1)CCC2OC(=S)Nc1ccccc1C(F)(F)F (centres undefined)	2.2	1.9	/	-0.5	1.3	/	/
CCOc1ccc(-n2c(SCc3ccc(C#N)cc3)nnc2-c2ccco2)cc1	-9.6	-5.0	/	-0.4	-6.3	/	/
Cc1cc(Br)cn2c(Cc3ccccc3C(F)(F)F)c(-c3ccco3)nc12	-15.4	20.1	/	-3.7	19.0	/	/
O=C(c1ccc(CSc2nc3ccncc3[nH]2)cc1)N1CCN(c2cccc(Cl)c2)CC1	15.0	5.3	-38.9	9.1*	-12.3	27.7*	14.6*
CCOC(=O)[C@H]1[C@H]2COc3ccc(Br)cc3[C@@H]2N2C(=O)c3cc(F)c(F)cc3NC(=O)[C@@]12C	16.7	4.1	41.0	7.8	-1.7	/	/
CC(C)=CCc1c(O)ccc(C(=O)Cc2ccccc2)c1O	17.9	0.4	-7.9	10.5*	2.5	23.7*	12.6*
COCCNC(=O)c1ccc2c(c1)NC(=O)CS2	-4.3	1.9	-6.2	-5.3	5.2	/	/
CC(C)(C)C1CCC(=O)C(C2(O)C(=O)Nc3ccccc32)C1 (centres undefined)	2.6	4.6	-5.0	12.0*	-2.9	-3.3	1.5
CN1CCN(c2ccc3c(c2)Oc2ccccc2CN(Cc2cn(Cc4ccc(C(F)(F)F)cc4)nn2)S3(=O)=O)CC1	13.8	2.2	/	4.5	-2.9	/	/
CCc1ccc(NC2=CC(=O)CC(c3ccco3)C2)cc1 (centres undefined)	14.5	-3.8	1.1	9.6*	1.5	-6.0	2.4
CCCCN1CN2Cc3ccc(C)cc3C2CS1(=O)=O (centres undefined)	-8.8	3.2	/	-5.1	-3.4	/	/
